Most compounds without a hit are left out; they make up all but 1.3% or so of the library.
PrP 5UTR inh: inhibition of PrP 5' UTR reporter expression; inhibition, % (no concentration beside the values); 340,000 tested, 0.35% active; cell-based PrP 5' UTR mRNA reporter, plate reader; in the data active = inhibition above about 52%
BJeLR viability: BJeLR cell viability loss | BJeLR (HRASV12) viability, CellTiter-Glo ATP luminescence, 48 h | inhibition, % (test concentration not listed) | 300,000 tested, 0.17% active; in the data active = inhibition above about 50%
RecA splice inh: blocks M. tuberculosis RecA intein splicing; 290,000 tested, 0.75% active; AID 2221; inhibition, % (concentration not given with the values); cell-free RecA intein splicing, fluorescence; P9WHJ3; in the data active = inhibition above about 30%
UGM FP inh: inhibitors of M. tuberculosis UDP-galactopyranose mutase; inhibition, % at 10 µM; purified UGM, fluorescence polarization probe displacement; 320,000 tested, 0.06% active; P9WIQ1; AID 504406; in the data active = inhibition above about 10%, passing the limit was not always enough
Target sequence (P9WIQ1 whole entry, looked up): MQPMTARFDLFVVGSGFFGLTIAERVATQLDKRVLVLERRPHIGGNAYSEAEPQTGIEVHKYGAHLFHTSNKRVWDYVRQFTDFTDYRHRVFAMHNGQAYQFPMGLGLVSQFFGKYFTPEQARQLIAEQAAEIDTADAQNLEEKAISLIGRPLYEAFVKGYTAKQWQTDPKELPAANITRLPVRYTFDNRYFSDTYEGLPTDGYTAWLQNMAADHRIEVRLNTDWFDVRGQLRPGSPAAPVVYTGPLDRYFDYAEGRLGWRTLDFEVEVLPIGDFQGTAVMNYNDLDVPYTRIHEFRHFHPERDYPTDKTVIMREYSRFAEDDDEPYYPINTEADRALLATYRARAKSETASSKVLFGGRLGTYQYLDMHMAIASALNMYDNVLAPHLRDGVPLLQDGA
Rv3671c protease: Rv3671c (M. tuberculosis) protease inhibition | inhibition, % at 5.96 µM | P9WHR9 | 320,000 tested, 0.048% active;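 note: extracellular domain of Rv3671c used as enzyme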
FadD28 binding: M. tuberculosis FadD28 bisubstrate binding inhibition. 360,000 tested, 0.22% active. FadD28 bisubstrate probe binding, fluorescence polarization. inhibition, % at 12.5 µM. AID 588549; in the data active = inhibition above about 8.5%, passing the limit was not always enough
GFP chromophore: counter-screen GFP chromophore formation inhibition. AID 434968. cell-free GFP chromophore formation, fluorescence. 2,100 tested, 83% active. EC50, µM. shares compounds with RecA splice inh; call rule not given here
Rv3671c confirm: Rv3671c protease inhibition, confirmation; AID 2761; inhibition, % at 5.96 µM; shares compounds with Rv3671c protease; 140 tested, 40% active
Each line names hits and unclear results; the compound was inactive in the other large screens (follow-up assays come after a bar, where shown). Cut-off read from the data, not from the text of the source, unless noted: active = inhibition above about 38%; inactive = the rest.

CC1(C(=O)Nc2cnc3ccccc3c2)CCN1C(=O)c1ccccc1CCc1ccccc1 (configuration not stated)	none (no result: PrP 5UTR inh, BJeLR viability, RecA splice inh, UGM FP inh, Rv3671c protease)
CCOC(=O)CNC(=O)CSc1nnc(C)c(=O)[nH]1	none
CC(C)(C)c1ccc(S(=O)(=O)NC(=O)C2(C)CCN2C(=O)Cc2ccc(-c3ccccc3)cc2)cc1 (configuration not stated)	none (no result: PrP 5UTR inh, BJeLR viability, RecA splice inh, UGM FP inh, Rv3671c protease)
COC(=O)C1=NN(c2ccc(OC)cc2)C2C(=O)N(c3ccccc3OC)C(=O)C12 (configuration not stated)	none (no result: PrP 5UTR inh)
O=C(O)CN1C(=O)/C(=C/c2ccc(N3CCCCC3)o2)SC1=S	none
CN(C)c1ccc(-c2csc(C(C)(O)c3cccc(F)c3)n2)cc1 (configuration not stated)	none (no result: PrP 5UTR inh, BJeLR viability, RecA splice inh, UGM FP inh, Rv3671c protease)
Cn1c(SCC(=O)NCC2CCCO2)ncc(C(=O)Nc2ccc(F)cc2)c1=O (configuration not stated)	RecA splice inh 38.6 | GFP chromophore 0.89
CC(C)NC(=O)N(C)C[C@H]1OCCCC[C@@H](C)Oc2ccc(N(C)C)cc2C(=O)N([C@H](C)CO)C[C@@H]1C	none (no result: PrP 5UTR inh, BJeLR viability, RecA splice inh, UGM FP inh, Rv3671c protease)
CC1(C(=O)NS(=O)(=O)c2ccccc2Cl)CCN1C(=O)C1CCCCC1 (configuration not stated)	none (no result: PrP 5UTR inh, BJeLR viability, RecA splice inh, UGM FP inh, Rv3671c protease)
CCOc1cc(CNc2ccc(O)cc2)ccc1OCc1ccc(Cl)cc1Cl	RecA splice inh 40 | GFP chromophore inactive
O=C1c2ccccc2-c2onc3ccc(N4CCCC4)c1c23	RecA splice inh 55, FadD28 binding inconclusive (no result: UGM FP inh, Rv3671c protease) | GFP chromophore 24
CC1=NN(Cc2ccccc2)C(=O)/C1=C\c1ccc(N(C)C)cc1	RecA splice inh 93.9 | GFP chromophore inconclusive
CC1=NN(c2ccccc2)C(=O)/C1=C/c1c(O)n(-c2ccc(F)c(Cl)c2)[nH]c1=O	RecA splice inh 50, Rv3671c protease 48 (no result: PrP 5UTR inh, FadD28 binding) | GFP chromophore 32 | Rv3671c confirm inactive
CSc1ccc(-c2nc(CN3CCCCC3c3cccnc3)c(C)o2)cc1 (configuration not stated)	none
N#C/C(=C\c1c(F)cccc1Cl)c1nn(-c2ccccc2)c(-n2cccc2)c1C#N	RecA splice inh 46 | GFP chromophore inactive
COc1ccc(Cl)cc1-c1cc(C(=O)Nc2ccc(Br)cc2)[nH]n1	none (no result: PrP 5UTR inh, BJeLR viability, RecA splice inh, UGM FP inh, Rv3671c protease)
Cc1ccc2nc(-c3cccs3)oc(=O)c2c1	RecA splice inh 32, Rv3671c protease 52 | GFP chromophore inactive | Rv3671c confirm 63
N#CCC(=O)Nc1ccc(C(=O)OCC(=O)Nc2ccccc2Sc2ccccc2)cc1	Rv3671c protease 81 | Rv3671c confirm inactive
C=C(CN(C)C)C(=O)c1cc(C)ccc1C	none (no result: BJeLR viability, RecA splice inh, UGM FP inh, Rv3671c protease)
COc1cc(C(c2c(C)[nH][nH]c2=O)c2c(C)[nH][nH]c2=O)ccc1OCc1ccc([N+](=O)[O-])cc1	RecA splice inh 95 | GFP chromophore 0.35
CC(C)N1C(=O)/C(=C/C=C/c2ccco2)C(=O)N(Cc2ccco2)C1=O	none
CCOC(=O)c1c(NC(C)=O)sc2c1CCC(C=NCCCN(CC)CC)=C2Sc1ccccc1	RecA splice inh 61 | GFP chromophore 0.37
CC(=O)C1CCC2(O)C3CCC4=CC(=O)CCC4(C)C3CCC12C (configuration not stated)	none (no result: BJeLR viability, RecA splice inh, UGM FP inh, Rv3671c protease)
COCOc1ccc(-c2ncc(OC)nc2NC(=O)c2cc(C)oc2C)cc1	none (no result: PrP 5UTR inh, BJeLR viability, RecA splice inh, UGM FP inh, Rv3671c protease)
CC(=O)Nc1cccc(CNCc2cccc(NC(C)=O)c2)c1	none
O=C(CCl)N(Cc1ccccc1)c1ccccc1	RecA splice inh 73 | GFP chromophore 24
O=C1C(Cc2ccccc2)Nc2ncnc(N3CCc4ccccc4C3)c2N1Cc1ccc(Cl)cc1 (configuration not stated)	RecA splice inh 33 | GFP chromophore inactive
O=C(O)c1cc(Nc2cc(Cl)c3nonc3c2[N+](=O)[O-])ccc1O	RecA splice inh 96.7 | GFP chromophore 1.88
Cc1ccc(C(c2c(C)[nH][nH]c2=O)c2c(C)[nH][nH]c2=O)cc1	RecA splice inh 98 | GFP chromophore 0.54
Nc1c(C2CCCCC2)c(=O)on1C(=O)c1ccccc1	none (no result: BJeLR viability, RecA splice inh, UGM FP inh, Rv3671c protease)
CCn1cc(CN2CCC(C(=O)Nc3ccc(Oc4cccnc4)cc3)CC2)cn1	FadD28 binding inconclusive
COCCCNC1=C(C#N)C(=O)NC(c2cccc([N+](=O)[O-])c2)S1 (configuration not stated)	none (no result: PrP 5UTR inh, BJeLR viability, RecA splice inh, UGM FP inh, Rv3671c protease)
Nc1ccc(N2CCOCC2)c2nonc12	RecA splice inh 94.9 | GFP chromophore 23.5
COc1cc(/C=N/N(C)c2ccccc2)cc(Cl)c1O	none
CC(=O)OC(C)(C)/C=C/C(=O)[C@](C)(O)C1[C@H](O)C[C@@]2(C)C3CC=C4C(C=C(O[C@@H]5O[C@H](CO)[C@@H](O)[C@H](O)[C@H]5O)C(=O)C4(C)C)[C@]3(C)C(=O)C[C@]12C (some centres not stated)	none (no result: BJeLR viability, RecA splice inh)
CCC1Nc2ncnc(N3CCc4ccccc4C3)c2N(Cc2ccc(Cl)cc2)C1=O (configuration not stated)	none (no result: BJeLR viability, RecA splice inh)
COc1cc2c(c(OC)c1OC)-c1ccc(N(C)CC(OC)OC)c(=O)cc1[C@@H](NC(C)=O)CC2	none
COc1ccc(OCCOC(=O)CNC(=O)c2ccc(F)cc2)cc1	none (no result: PrP 5UTR inh, BJeLR viability, RecA splice inh, UGM FP inh, Rv3671c protease)
Cc1ccc(-c2ccc(/C=N/N=C3/NC(=O)C(CC(=O)O)S3)o2)c([N+](=O)[O-])c1 (configuration not stated)	RecA splice inh 48 | GFP chromophore 34
FC(F)(F)Oc1ccccc1C(c1nnnn1C1CCCC1)N1CCN(C/C=C/c2ccccc2)CC1 (configuration not stated)	none (no result: PrP 5UTR inh, BJeLR viability, RecA splice inh, UGM FP inh, Rv3671c protease)
CCOC(=O)c1ccc(NC2=CC(=O)C(=O)c3ccccc32)cc1	RecA splice inh 41.6 | GFP chromophore 2.73
Cc1cn(CC(=O)NCCc2c[nH]c3ccccc23)c(=O)[nH]c1=O	none (no result: BJeLR viability, RecA splice inh, UGM FP inh, Rv3671c protease)
Cc1ccc(/C=N/Nc2ccc3ccccc3n2)o1	none (no result: BJeLR viability)
Nc1cccc(-c2c[nH]c3ncc(-c4cccnc4)cc23)c1	none (no result: BJeLR viability, RecA splice inh, UGM FP inh, Rv3671c protease)
CCNC1=C(Cl)C(=O)c2ccccc2C1=O	RecA splice inh 76 | GFP chromophore 33
O=C(CCCCl)NC1=NN(c2ccccc2)C(=O)C1	none (no result: BJeLR viability, RecA splice inh)
O=C(c1c[nH]c(C(=O)C(Cl)(Cl)Cl)c1)c1ccccc1Br	RecA splice inh 51.3 | GFP chromophore 26.1
COC(=O)COc1ccc(C(c2c(C)[nH][nH]c2=O)c2c(C)[nH][nH]c2=O)cc1	RecA splice inh 98 (no result: Rv3671c protease) | GFP chromophore 0.69
CC(=O)c1ccc(OC(=O)c2cccs2)cc1	RecA splice inh 35 | GFP chromophore inactive
Cc1cc(C)n(-c2ccc(NN=C(C#N)C#N)cc2)n1	RecA splice inh 57.0 | GFP chromophore 19.3
O=[N+]([O-])c1ccc(O)c2ncccc12	RecA splice inh 43 | GFP chromophore 25
COc1ccc(-c2nnn(CC(=O)N(CC(=O)NC3CCCC3)c3ccccc3F)n2)cc1OC	none
COc1ccc(-n2nc3c(c2NC(=O)CCl)CSC3)cc1	RecA splice inh 34 | GFP chromophore inactive
O=C1C=C(NCCN2CCOCC2)C(=O)c2cnccc21	RecA splice inh 96 (no result: PrP 5UTR inh, FadD28 binding) | GFP chromophore 1
O=S1(=O)C[C@H](N2CCN(CCO)CC2)[C@@H](COCc2ccccc2)N1	none (no result: PrP 5UTR inh, BJeLR viability, RecA splice inh, UGM FP inh, Rv3671c protease)
c1ccc(COc2ncnc3c2ncn3CCCNCC(c2ccccc2)c2ccccc2)cc1	none (no result: PrP 5UTR inh, BJeLR viability, RecA splice inh, UGM FP inh, Rv3671c protease)
Cc1cccc(C)c1NC(=O)CN(Cc1ccccc1)Cc1ccccc1	none (no result: PrP 5UTR inh, BJeLR viability, RecA splice inh, UGM FP inh, Rv3671c protease)

Screening data (PubChem)
